Compound activity from PubChem.
U2OS ROS induce: ROS inducers in U2OS cancer cells, primary screen, cell-based, H2DCF-DA fluorescence. ROS induction (% of piperlongumine), % at 10 µM. 2% of 46,000 active. U2OS ROS induction; in the data active means ROS induction above about 79%, passing the limit was not always enough;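 further: 0% = DMSO vehicle median and 100% = reference compound median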
YB-1 expr inh: inhibitors of YB-1 gene expression, primary screen, cell-based, fluorescence. U2OS, qRT-PCR YB-1 vs CDIP delta delta Cp, 16 h; hits give high values; zero = DMSO, each unit about twofold. 0.37% of 30,000 active. delta delta Cp (YB-1 minus CDIP) (test concentration not listed). AID 434959, 2010;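 active means delta delta Cp rounded down to an integer at or above 3, about 3 SD of DMSO wells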;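 further: higher means less YB-1 transcript or more CDIP transcript relative to DMSO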
An asterisk follows results filed as active; ? = inconclusive; . = no result shown. Most compounds without a hit are left out; they make up all but 2.1% or so of the library.

SMILES	U2OS ROS induce	YB-1 expr inh
COC(=O)c1ccc(NC(=O)C(C)C)cc1	-14	.
C[C@@H]1CCCCO[C@@H](CN(C)C(=O)Nc2cccc3ccccc23)[C@@H](C)CN([C@H](C)CO)C(=O)c2cc(NC(=O)c3ccccc3)ccc2O1	?	-0.28
COc1ccc([Si](C)(C)[C@@H]2[C@@H](CCn3cc(CCO)nn3)O[C@]3(C(=O)N(Cc4cccc(N5CCOC5=O)c4)c4ccccc43)[C@H]2C)cc1	116*	-0.089
CCC(C)NC(=O)C1CCN(c2nc3ccccc3n3cccc23)CC1 (stereo unspecified)	-14	.
Cc1cc2nc(SCC(=O)NN)[nH]c2cc1C	-26	0.054
O=S(=O)(NCC1CCCO1)c1ccc(Br)cc1 (stereo unspecified)	30	-0.14
O=c1oc2cc(O)ccc2cc1-c1nc2ccccc2s1	149*	.
COc1ccc(NC(=O)N(C)C[C@@H]2OCCCC[C@@H](C)Oc3ccc(NC(=O)Nc4ccc5c(c4)OCO5)cc3C(=O)N([C@H](C)CO)C[C@@H]2C)cc1	118*	0.025
C[C@@H]1CN([C@@H](C)CO)C(=O)c2cc(NC(=O)C3CC3)ccc2O[C@H]1CN(C)C(=O)NC1CCCCC1	13	21*
CC(Nc1nc(Nc2ccc(F)cc2)nc(SCC(=O)Nc2ccc(F)cc2)n1)c1ccccc1 (stereo unspecified)	10	.
CN1C(=O)C(C)(C)c2cc(S(=O)(=O)N3CCCC3)ccc21	22	.
C=CCNC(=O)[C@H]1[C@@H]2C(=O)O[C@@H](c3ccccc3)[C@@H](c3ccccc3)N2[C@@H](c2ccccc2OCCO)[C@]12C(=O)Nc1ccc(C#CC3(O)CCCCCC3)cc12	102*	-0.2
CC(C)N1C/C(=C/c2ccccc2)C(=O)/C(=C/c2ccccc2)C1	?	0.35
O=C(N1CCCCC1)[C@]1(CCS(=O)(=O)c2ccccc2)N=C(c2ccc(OCCCO)cc2)O[C@@H]1c1ccccc1	88*	-0.16
O=C(CC(Sc1ccc(Br)cc1)C(=O)O)c1ccc(Cl)cc1 (stereo unspecified)	36	-0.068
CCC(Sc1nnc2c3ccccc3n(CC)c2n1)C(=O)NC(C)c1ccccc1 (stereo unspecified)	18	.
Cc1cc(Oc2ccnc3cc(Cl)ccc23)ccc1Cl	44	.
C[C@@H]1CN([C@@H](C)CO)C(=O)c2cc(NC(=O)Nc3cccc4ccccc34)ccc2O[C@@H]1CN(C)Cc1ccc2c(c1)OCO2	-8	0.24
Cc1ccc(S(=O)(=O)N(C)C[C@@H]2Oc3ccc(NS(=O)(=O)c4ccc(Cl)cc4)cc3CC(=O)N([C@H](C)CO)C[C@H]2C)cc1	14	-0.08
Cc1cc(C)cc(-n2c(C)cc(/C=C3\SC(=O)NC3=O)c2C)c1	58	-0.053
C[C@@H]1CCCCO[C@@H](CN(C)C(=O)Nc2cccc3ccccc23)[C@@H](C)CN([C@H](C)CO)C(=O)c2cc(NC(=O)Nc3cccc4ccccc34)ccc2O1	48	-0.34
COC(=O)c1sc2nc(C)cc(C(F)(F)F)c2c1N	4	.
CCCCN1C(C)=NC(C(F)(F)F)(C(F)(F)F)C2=C1CC(C)(C)CC2=O	120*	-0.27
CC1Sc2cc(S(=O)(=O)NCCc3ccccc3)ccc2NC1=O (stereo unspecified)	19	.
COCCOC(=O)N1C(=O)[C@@]2(c3cc(C#CCC(C(=O)OC)C(=O)OC)ccc31)[C@H](c1ccccc1OCCO)N1[C@H](c3ccccc3)[C@H](c3ccccc3)OC(=O)[C@H]1[C@@H]2C(N)=O	407*	0.25
SMILES	U2OS ROS induce	YB-1 expr inh
C[C@H]1CN([C@@H](C)CO)C(=O)c2cc(NS(=O)(=O)c3cccs3)ccc2O[C@H]1CN(C)Cc1ccc(Oc2ccccc2)cc1	2	-0.082
CC(C)(C)c1ccc(-c2nc(=O)[nH]n2-c2ccccc2)cc1	-4	.
COc1ccc([Si](C)(C)[C@H]2[C@H](CCn3cc(CCO)nn3)O[C@@]3(C(=O)N(Cc4ccc(N5CCOC5=O)cc4)c4ccccc43)[C@@H]2C)cc1	145*	0.13
COCCOC(=O)N1C(=O)[C@@]2(c3cc(C#CCC(C(=O)OC)C(=O)OC)ccc31)[C@H](c1ccccc1OCCO)N1[C@H](c3ccccc3)[C@H](c3ccccc3)OC(=O)[C@H]1[C@@H]2C(=O)NC[C@H](O)c1ccccc1	320*	-0.27
C[C@H](CO)N1C[C@H](C)[C@H](CN(C)Cc2ccc(-c3ccccc3)cc2)Oc2ccc(NS(=O)(=O)c3ccc(Cl)cc3)cc2CC1=O	142*	0.33
CC1=Nc2ccccc2NC(=O)C1Sc1nc2ccccc2s1 (stereo unspecified)	8	.
C[C@@H]1CN([C@H](C)CO)C(=O)c2cccc(NC(=O)Nc3ccc(C(F)(F)F)cc3)c2O[C@@H]1CN(C)C(=O)Nc1ccc2c(c1)OCO2	94*	0.35
CCc1ccccc1NC(=O)CCSc1nc2n[nH]c(C)c2c(=N)n1-c1cccc(Cl)c1	2	.
CCCc1cc(NCCc2ccccc2)n2c(nc3ccccc32)c1C#N	92*	.
O=C(Nc1cccc(NC(=S)NC(=O)c2ccco2)c1)c1ccccc1	-5	.
C[C@@H]1CN([C@H](C)CO)C(=O)Cc2cc(NS(=O)(=O)c3ccc(F)cc3)ccc2O[C@H]1CN(C)Cc1ccc2c(c1)OCO2	129*	-0.046
COc1ccc(-c2nc3ccccc3s2)cc1	-5	-0.054
C[C@H](CO)N1C[C@H](C)[C@H](CN(C)S(=O)(=O)c2ccc(Cl)cc2)Oc2ccc(NC(=O)c3ccncc3)cc2CC1=O	102*	0.2
CSc1ccccc1NC(=O)c1cnn2c(C(F)(F)F)cc(-c3ccco3)nc12	171*	-0.71
N#Cc1c(N)nc(Sc2ccc(Cl)cc2)c(C#N)c1-c1ccccc1	33	0.33
COCCOC(=O)N1C(=O)[C@@]2(c3ccccc31)[C@H](C(=O)NC[C@H](O)c1ccccc1)[C@H]1C(=O)O[C@H](c3ccccc3)[C@H](c3ccccc3)N1[C@@H]2c1ccc(OCCO)cc1	84*	0.33
CCn1c(C)nc2c(=O)oc3ccccc3c21	13	-0.42
O=C(O)c1cc(-c2ccccc2)nc2ccccc12	2	-0.11
O=C(COc1ccc(I)cc1)Nc1ccc([N+](=O)[O-])cc1O	-8	.
CCn1c(SCC(=O)Nc2cccc(OC)c2)nnc1-c1cccc(C)c1	7	.
COc1ccc(-c2nc(CNS(=O)(=O)c3ccccc3F)cs2)cc1	-3	.
COc1ccc(CCNC(=O)c2ccc(Sc3ccc(C)cc3)c(NC(C)=O)c2)cc1OC	-12	.
C[C@@H]1CN([C@@H](C)CO)C(=O)c2cccc(N(C)C)c2O[C@@H]1CN(C)Cc1ccc2c(c1)OCO2	-7	12*
O=C(NCCc1csc2nc(-c3ccccc3)nn12)c1cccs1	-9	.
Cc1ccc(S(=O)(=O)/C(C#N)=C/Nc2cc(C(F)(F)F)cc(C(F)(F)F)c2)cc1	3	-0.16
SMILES	U2OS ROS induce	YB-1 expr inh
Cc1cc2ncn(Cc3ccccc3C)c2cc1C	-16	.
CC1CCC(NC(=O)c2ccc(CSc3nc4ccncc4[nH]3)cc2)CC1 (stereo unspecified)	12	.
CCC(C)OC(=O)C(C)Oc1ccc2c3c(c(=O)oc2c1)CCC3 (stereo unspecified)	14	.
Cn1c(CCCO)nc2ccccc21	1	.
O=C1O[C@@H](c2ccccc2)[C@@H](c2ccccc2)N2[C@@H](c3ccc(O)cc3)[C@]3(C(=O)Nc4ccccc43)[C@@H](C(=O)NC[C@H](O)c3ccccc3)[C@H]12	5	-0.51
Cc1cc(C)c(NC(=O)c2cc(S(=O)(=O)N3CCc4ccccc43)ccc2F)c(C)c1	11	.
